Legend:
Assay in all cases: log2 ratio of Biotin-Ahx-Ub-VS probe labelling (fragment/DMSO); higher = less target engagement (more negative = stronger competition), active = hit call of the paper (q ≤ 0.05, log2 ratio ≤ -1)
Settings in all cases: compound concentration: 200 uM; treatment time: 3 h
USP19 = biological target: T1, USP19 (UniProt O94966)
T1 sequence (whole entry): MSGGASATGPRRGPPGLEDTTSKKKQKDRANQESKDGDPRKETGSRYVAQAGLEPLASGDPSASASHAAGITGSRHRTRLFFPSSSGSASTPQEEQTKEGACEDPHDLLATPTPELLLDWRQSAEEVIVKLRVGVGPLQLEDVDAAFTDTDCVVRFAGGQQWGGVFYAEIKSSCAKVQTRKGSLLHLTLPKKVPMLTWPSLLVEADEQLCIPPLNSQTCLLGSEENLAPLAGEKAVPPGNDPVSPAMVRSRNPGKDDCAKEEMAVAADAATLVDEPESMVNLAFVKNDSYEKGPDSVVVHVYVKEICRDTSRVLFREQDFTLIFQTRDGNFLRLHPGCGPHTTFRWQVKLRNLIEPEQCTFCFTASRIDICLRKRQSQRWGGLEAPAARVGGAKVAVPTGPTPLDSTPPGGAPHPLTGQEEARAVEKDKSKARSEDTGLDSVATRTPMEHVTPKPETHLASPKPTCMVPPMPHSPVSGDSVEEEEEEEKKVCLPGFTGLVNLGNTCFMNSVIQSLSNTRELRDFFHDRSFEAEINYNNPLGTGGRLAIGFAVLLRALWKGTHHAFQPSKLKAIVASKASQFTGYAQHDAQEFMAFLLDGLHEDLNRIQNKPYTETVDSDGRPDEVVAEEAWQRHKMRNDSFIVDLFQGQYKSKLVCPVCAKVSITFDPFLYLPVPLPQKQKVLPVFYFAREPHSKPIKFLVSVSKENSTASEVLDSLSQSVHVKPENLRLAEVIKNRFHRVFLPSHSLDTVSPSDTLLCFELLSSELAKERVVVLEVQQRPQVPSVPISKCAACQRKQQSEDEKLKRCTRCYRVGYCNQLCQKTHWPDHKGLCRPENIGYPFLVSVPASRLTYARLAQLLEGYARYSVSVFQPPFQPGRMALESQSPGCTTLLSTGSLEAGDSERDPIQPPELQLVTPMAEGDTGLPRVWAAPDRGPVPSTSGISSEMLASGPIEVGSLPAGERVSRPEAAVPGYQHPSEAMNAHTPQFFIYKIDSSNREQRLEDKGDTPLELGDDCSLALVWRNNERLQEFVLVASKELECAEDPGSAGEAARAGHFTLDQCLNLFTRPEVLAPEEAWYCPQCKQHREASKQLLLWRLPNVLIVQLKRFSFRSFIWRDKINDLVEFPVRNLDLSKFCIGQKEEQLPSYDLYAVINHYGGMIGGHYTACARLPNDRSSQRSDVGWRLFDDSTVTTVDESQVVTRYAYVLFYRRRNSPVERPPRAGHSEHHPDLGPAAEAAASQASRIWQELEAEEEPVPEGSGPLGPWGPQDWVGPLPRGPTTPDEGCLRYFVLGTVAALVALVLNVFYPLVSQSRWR
How it was run: (§1)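 Fragment (200 µM) or vehicle was incubated for 3 h with triplicate HEK293T lysate samples of 495 µg, which were then treated with Biotin-Ahx-Ub-VS at 0.5 µM final for 1 h. Labelled DUBs were enriched on NeutrAvidin, digested with LysC and trypsin, and analysed by diaPASEF LC-MS/MS. Values are average log2 fragment/vehicle ratios from an unpaired t-test on global-median-normalised Spectronaut label-free quantities, using proteins with ≥2 unique peptides.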

USP22 = biological target: T2, USP22 (UniProt Q9UPT9)
T2 sequence (whole entry): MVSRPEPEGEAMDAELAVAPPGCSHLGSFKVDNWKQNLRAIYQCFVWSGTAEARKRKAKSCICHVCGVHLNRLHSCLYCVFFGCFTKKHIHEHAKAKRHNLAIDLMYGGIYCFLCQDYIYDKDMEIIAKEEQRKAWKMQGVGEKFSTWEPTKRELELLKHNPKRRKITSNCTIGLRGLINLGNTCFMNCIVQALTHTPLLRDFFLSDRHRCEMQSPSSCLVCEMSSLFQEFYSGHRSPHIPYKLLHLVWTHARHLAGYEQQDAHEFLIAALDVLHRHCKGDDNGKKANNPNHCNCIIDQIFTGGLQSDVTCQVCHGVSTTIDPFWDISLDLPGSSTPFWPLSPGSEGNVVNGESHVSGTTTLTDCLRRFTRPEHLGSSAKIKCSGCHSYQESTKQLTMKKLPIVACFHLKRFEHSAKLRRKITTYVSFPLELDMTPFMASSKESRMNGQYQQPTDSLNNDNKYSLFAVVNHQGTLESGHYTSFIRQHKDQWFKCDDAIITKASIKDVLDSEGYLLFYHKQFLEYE
How it was run: as §1

USP24 = USP24 (UniProt Q9UPU5)
How it was run: as §1

USP25 = biological target: T3, USP25 (UniProt Q9UHP3)
T3 sequence (whole entry): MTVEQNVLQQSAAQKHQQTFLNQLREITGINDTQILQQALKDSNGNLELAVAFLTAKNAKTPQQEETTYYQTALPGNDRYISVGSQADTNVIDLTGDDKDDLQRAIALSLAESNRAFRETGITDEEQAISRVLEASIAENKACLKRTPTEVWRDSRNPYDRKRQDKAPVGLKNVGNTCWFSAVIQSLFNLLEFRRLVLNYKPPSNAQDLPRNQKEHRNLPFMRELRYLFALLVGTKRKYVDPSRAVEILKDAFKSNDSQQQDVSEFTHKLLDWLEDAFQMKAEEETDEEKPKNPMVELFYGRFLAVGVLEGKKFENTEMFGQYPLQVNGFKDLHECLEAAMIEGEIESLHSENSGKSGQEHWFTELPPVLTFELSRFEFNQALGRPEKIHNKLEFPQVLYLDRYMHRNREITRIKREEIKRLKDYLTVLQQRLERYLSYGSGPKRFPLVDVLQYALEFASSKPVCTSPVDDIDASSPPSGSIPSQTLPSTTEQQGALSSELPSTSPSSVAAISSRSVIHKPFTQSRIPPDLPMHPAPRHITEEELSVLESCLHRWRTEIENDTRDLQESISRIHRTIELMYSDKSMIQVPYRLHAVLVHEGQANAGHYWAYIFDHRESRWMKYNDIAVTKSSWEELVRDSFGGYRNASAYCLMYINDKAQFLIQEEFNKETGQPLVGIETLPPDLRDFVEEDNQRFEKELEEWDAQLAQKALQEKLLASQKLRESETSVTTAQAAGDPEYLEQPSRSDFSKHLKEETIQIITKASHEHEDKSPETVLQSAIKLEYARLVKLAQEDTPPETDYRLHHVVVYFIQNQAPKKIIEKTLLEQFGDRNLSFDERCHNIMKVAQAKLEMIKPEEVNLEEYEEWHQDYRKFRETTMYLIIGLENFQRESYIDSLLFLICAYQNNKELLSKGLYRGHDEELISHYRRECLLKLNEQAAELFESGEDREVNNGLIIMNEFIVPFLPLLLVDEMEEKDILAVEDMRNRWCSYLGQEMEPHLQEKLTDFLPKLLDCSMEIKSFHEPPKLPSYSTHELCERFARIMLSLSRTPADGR
How it was run: as §1

USP28 = biological target: T4, USP28 (UniProt Q96RU2)
T4 sequence (whole entry): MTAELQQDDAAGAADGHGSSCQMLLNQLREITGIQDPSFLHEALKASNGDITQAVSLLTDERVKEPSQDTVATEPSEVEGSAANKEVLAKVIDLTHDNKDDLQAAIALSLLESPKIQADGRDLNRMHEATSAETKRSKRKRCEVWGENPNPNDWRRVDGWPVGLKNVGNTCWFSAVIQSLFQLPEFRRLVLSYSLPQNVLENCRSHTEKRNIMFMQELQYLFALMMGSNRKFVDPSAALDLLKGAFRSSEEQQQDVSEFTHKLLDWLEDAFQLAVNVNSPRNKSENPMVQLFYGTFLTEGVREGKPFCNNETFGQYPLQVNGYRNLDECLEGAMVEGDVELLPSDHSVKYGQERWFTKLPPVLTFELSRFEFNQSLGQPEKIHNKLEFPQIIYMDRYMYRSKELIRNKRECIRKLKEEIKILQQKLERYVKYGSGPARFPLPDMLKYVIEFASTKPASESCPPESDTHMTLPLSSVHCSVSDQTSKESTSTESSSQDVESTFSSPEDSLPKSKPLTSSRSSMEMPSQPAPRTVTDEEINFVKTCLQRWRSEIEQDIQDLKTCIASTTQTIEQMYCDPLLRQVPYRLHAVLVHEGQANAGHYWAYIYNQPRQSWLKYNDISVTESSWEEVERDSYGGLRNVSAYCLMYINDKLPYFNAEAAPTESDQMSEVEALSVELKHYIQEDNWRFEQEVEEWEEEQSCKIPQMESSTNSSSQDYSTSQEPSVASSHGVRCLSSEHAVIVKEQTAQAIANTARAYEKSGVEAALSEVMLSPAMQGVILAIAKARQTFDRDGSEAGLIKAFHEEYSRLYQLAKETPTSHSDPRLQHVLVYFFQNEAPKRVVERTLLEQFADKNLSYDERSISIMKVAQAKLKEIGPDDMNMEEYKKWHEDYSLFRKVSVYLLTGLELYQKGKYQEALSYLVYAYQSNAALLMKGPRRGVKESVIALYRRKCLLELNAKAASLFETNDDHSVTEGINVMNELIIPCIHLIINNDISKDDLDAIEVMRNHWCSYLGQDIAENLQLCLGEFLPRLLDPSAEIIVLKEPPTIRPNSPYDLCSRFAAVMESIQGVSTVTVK
How it was run: as §1

Measured: log2 ratio of Biotin-Ahx-Ub-VS probe labelling

Chain of USP24 (Q9UPU5 whole entry): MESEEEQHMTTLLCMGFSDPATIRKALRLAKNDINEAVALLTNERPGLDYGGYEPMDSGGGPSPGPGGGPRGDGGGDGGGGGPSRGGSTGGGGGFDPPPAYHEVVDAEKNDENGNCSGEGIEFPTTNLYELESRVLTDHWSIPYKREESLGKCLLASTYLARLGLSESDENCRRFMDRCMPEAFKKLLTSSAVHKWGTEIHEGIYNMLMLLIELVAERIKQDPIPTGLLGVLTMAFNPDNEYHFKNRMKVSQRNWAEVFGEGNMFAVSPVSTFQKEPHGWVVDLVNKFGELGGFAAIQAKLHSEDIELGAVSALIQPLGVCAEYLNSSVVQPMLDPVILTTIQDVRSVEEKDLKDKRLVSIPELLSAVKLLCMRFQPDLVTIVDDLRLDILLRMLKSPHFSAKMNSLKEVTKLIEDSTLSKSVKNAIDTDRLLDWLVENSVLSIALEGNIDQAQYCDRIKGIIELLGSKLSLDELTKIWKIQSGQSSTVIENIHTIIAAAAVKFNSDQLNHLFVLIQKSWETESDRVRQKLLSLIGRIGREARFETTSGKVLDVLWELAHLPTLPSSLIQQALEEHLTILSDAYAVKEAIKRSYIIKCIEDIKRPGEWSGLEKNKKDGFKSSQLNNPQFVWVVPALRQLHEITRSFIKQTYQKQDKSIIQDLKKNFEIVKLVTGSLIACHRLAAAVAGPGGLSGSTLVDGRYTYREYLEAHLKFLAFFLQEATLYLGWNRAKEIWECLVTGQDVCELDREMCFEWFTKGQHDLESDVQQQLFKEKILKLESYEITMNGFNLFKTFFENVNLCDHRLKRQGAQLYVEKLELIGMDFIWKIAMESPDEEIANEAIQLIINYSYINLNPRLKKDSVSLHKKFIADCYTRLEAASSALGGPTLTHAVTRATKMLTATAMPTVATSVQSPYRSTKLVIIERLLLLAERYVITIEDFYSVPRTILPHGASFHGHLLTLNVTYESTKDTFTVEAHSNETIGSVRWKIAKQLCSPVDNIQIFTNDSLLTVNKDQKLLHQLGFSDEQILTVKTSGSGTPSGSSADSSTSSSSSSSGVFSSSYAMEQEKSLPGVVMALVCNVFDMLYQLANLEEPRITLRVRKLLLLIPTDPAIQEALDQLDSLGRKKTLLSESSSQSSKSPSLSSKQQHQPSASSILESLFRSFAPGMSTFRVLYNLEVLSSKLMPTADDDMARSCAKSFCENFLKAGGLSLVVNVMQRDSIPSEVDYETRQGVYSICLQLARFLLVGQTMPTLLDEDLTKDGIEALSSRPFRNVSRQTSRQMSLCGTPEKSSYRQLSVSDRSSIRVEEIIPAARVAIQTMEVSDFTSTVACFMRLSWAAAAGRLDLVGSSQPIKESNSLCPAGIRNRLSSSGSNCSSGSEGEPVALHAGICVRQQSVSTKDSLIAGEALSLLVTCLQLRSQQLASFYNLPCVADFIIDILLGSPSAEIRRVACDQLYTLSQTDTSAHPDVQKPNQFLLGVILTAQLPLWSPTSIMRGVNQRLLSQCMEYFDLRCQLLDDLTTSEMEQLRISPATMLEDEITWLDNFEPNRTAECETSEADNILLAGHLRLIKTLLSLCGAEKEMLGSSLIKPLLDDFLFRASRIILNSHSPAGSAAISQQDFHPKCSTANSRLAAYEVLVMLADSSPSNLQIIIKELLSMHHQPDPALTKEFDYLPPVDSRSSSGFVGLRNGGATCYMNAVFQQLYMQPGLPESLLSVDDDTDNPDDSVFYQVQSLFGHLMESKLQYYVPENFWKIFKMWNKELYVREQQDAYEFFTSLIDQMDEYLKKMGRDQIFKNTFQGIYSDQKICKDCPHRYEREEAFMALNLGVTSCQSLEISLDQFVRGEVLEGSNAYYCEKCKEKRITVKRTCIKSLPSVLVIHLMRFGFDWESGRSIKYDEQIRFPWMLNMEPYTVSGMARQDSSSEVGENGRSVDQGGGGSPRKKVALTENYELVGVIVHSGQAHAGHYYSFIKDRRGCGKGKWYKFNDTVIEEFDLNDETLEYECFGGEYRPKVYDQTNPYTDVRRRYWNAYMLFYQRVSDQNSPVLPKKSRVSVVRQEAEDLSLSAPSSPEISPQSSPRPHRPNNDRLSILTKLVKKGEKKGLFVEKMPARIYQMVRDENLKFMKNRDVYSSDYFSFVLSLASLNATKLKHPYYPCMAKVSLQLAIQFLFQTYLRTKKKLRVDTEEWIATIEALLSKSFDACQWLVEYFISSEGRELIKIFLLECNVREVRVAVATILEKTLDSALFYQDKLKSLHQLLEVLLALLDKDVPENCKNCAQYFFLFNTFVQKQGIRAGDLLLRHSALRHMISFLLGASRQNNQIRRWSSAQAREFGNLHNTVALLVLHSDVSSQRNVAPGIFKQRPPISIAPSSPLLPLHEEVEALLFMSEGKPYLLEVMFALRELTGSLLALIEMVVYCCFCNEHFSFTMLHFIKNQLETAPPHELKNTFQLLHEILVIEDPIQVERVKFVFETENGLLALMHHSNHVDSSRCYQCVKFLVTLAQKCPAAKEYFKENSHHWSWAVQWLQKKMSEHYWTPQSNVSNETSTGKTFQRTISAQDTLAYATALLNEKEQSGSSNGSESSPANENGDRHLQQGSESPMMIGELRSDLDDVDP

Cl.O=C(CCl)NC1(c2ncccn2)CCC1
inactive: USP19 0.0868 | USP22 0.221 | USP24 0.06 | USP25 -0.18 | USP28 -0.0581
